Source: PubChem
USP17 inh: human USP17-like deubiquitinase inhibition; inhibition, % at 50 µM; A8MUK1; AID 1645855; 6.5% of 47,000 active; purified USP17, Ub-rhodamine cleavage fluorescence, 3 h
USP28 block: human USP28 deubiquitinase inhibition; purified USP28, Ub-rhodamine cleavage fluorescence, 30 min; AID 1645857; 3% of 47,000 active; inhibition, % at 25 µM; Q96RU2
USP30 block: human USP30 deubiquitinase inhibition; Q70CQ3; purified USP30, Ub-rhodamine cleavage fluorescence; inhibition, % at 25 µM; 5.3% of 47,000 active; AID 1645860
OTUD3 block: blocks human OTUD3 ubiquitin-rhodamine cleavage; purified OTUD3, Ub-rhodamine fluorescence, 2 h; AID 1645858; 0.7% of 47,000 active; Q5T2D3; inhibition, % at 25 µM
Target sequence (Q5T2D3 whole entry, looked up): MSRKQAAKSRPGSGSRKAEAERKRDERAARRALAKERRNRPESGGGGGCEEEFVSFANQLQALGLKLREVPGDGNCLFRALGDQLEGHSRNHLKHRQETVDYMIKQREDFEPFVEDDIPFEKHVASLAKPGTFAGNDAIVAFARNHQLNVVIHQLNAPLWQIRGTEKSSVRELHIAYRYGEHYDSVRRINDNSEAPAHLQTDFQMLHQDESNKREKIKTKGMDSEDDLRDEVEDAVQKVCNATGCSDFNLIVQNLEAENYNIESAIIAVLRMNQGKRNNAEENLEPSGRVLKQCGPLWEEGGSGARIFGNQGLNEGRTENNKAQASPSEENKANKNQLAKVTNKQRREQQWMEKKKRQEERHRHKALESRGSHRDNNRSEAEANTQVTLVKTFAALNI
* hit, by the source's call; i = inactive; x = no result shown. Rows were chosen to be rich in hits. Some 12% of all compounds tested hit in one or more screens of this group. No stated cut-off is given here; in the data, active means inhibition above about 30%; inactive means the rest.

SMILES	USP17 inh	USP28 block	USP30 block	OTUD3 block
COc1ccc(Cl)c(NC(=O)C2CC(=O)Nc3cc(C)nn32)c1 (centres undefined)	15	8	12	8
O=C(Nc1cccc(C(F)(F)F)c1)c1ccc2c(c1)SC1=NS(=O)(=O)CCN12	35*	2	-4	0
Cc1noc(-c2cc(=O)n(CC(=O)Nc3ccccc3Cl)c3ccccc23)n1	6	-5	1	-5
Cn1c(=O)c(Sc2ccccc2C(=O)O)c(O)c2ccccc21	-9	0	3	7
O=C(Nc1nc2c(s1)CN(C(=O)c1cc(-c3ccco3)on1)CC2)C1CC1	35*	4	-83	10
CCN1C(=O)c2cccnc2Sc2cc(NC(=O)CCc3ccccc3OC)ccc21	3	-12	-86	-20
COc1ccc(NC(=O)C2CC(=O)Nc3c(-c4ccc(Cl)cc4)cnn32)c(OC)c1 (centres undefined)	60*	-6	-1	0
Oc1ccc(-c2nnc(Nc3ccc(Cl)c(Cl)c3)c3ccccc23)cc1	49*	20	-29	7
Cc1ccc2nc(N3C(=O)c4oc5ccccc5c(=O)c4C3c3ccc(C)o3)sc2c1 (centres undefined)	40*	13	41*	5
O=C(c1csc2c1CCCC2)N1CCN(C(c2ccccc2)c2ccccc2)CC1	2	3	31*	13
CN1C(=O)COc2ccc(NC(=O)c3cc(-c4ccccc4)on3)cc21	74*	12	27	13
Cc1ccc(CNC(=O)c2ccc3c(=O)nc4c(-c5ccccc5F)n[nH]n4c3c2)cc1	35*	0	6	13
CCN1CCc2nc(NC(=O)COc3ccc4ccccc4c3)sc2C1	-12	-4	-26	-13
Cc1ccc(C)c2[nH]c(=O)c(CN(CCCN3CCOCC3)C(=O)NCc3ccccc3)cc12	-4	-9	-2	-3
Cc1ccc(C(=O)NCc2ccc(C(=O)Nc3ccc(C)c(C)c3)o2)cc1	54*	-8	42*	-2
COc1ccc(NC(=O)c2ncoc2-c2cccs2)c(OC)c1	46*	-6	9	0
COc1ccc(CCNS(=O)(=O)c2ccc(F)c(C(=O)Nc3ccc(Cl)cc3C(F)(F)F)c2)cc1OC	71*	7	61*	23
O=C(COc1ccc2c(-c3ccccc3)cc(=O)oc2c1)NCCc1cnc[nH]1	-6	0	8	0
Cc1cc2c3c([nH]c2cc1S(=O)(=O)NCc1ccc2c(c1)OCO2)CCCC3=O	0	31*	-39	13
O=C(Cn1c(=O)n(Cc2ccc3c(c2)OCO3)c(=O)c2ncccc21)NCc1ccco1	49*	18	-11	16
CCc1ccc(NC(=O)Cn2c(N3CCOCC3)nc3cc(C)n(C)c3c2=O)cc1	40*	8	33*	10
Cc1ccc2c(c1)NC(CCC(=O)NCCc1ccc(Cl)cc1)=NS2(=O)=O	59*	27	59*	15
CC(C)N1CCc2c(sc3c2C(=O)NC(c2ccco2)N3)C1 (centres undefined)	-173	-247	i	-193
Cc1cc(-c2nnc(SCC(=O)N3CCCc4ccccc43)o2)no1	41*	-29	-92	-21
Cc1ccc(OCc2nc3ccccc3n2Cc2ccc(F)cc2)cc1	34*	14	3	-1
SMILES	USP17 inh	USP28 block	USP30 block	OTUD3 block
O=C(CCc1nc(-c2cnccn2)no1)N1CCc2ccccc2C1	22	4	0	-7
CC(Oc1ccc(F)cc1)C(=O)N1CCC(c2[nH]nc3nccnc23)CC1 (centres undefined)	-6	-9	-4	-8
COc1ccccc1NC(=O)CSc1nc(C)nc2c1oc1ccccc12	26	18	35*	15
N#Cc1ccc(Cc2ncc(C(F)(F)F)cc2Cl)s1	3	60*	0	5
CC(C)(C)c1cc2nc[nH]c(=O)c2s1	0	7	10	3
CC1(C(=O)NC2CCCC2)Cn2c(nc3ccccc32)C(=O)N1CCc1ccccc1 (centres undefined)	9	2	36*	3
O=c1[nH]c(=O)n(Cc2ccco2)c2c1CN(C1CCCCC1)CN2	13	-16	-29	-5
Cc1cc(C(=O)N2CCCC2c2ccnc(N(C)C)c2)c(=O)[nH]c1C (centres undefined)	-6	-9	17	10
COc1ccccc1N1CCN(CCNC(=O)Nc2cccc(C)c2C)CC1	-6	6	12	0
Cc1cc(C)cc(C(=O)N2CCC(Oc3ccc(C(=O)N(C)C)cn3)CC2)c1	1	44*	0	2
Cc1cccc(CNC(=O)CCc2nc3c(C)cccc3c(=O)n2C)c1	-7	-11	15	1
COc1ccc2nc(N(CCCn3ccnc3)C(=O)c3ccc(Cl)s3)sc2c1	42*	25	50*	2
COc1ccc(-c2cc3c(=O)n(CC(=O)NCCN4CCCC4)ncn3n2)cc1	43*	18	34*	9
Cc1cc(=O)n2[nH]c(CNc3cccc(C(F)(F)F)c3)nc2n1	16	10	31*	6
O=C(C1CCOCC1)N1CCCCCC1C1CCN(c2nc3ccccc3o2)CC1 (centres undefined)	0	-8	0	-8
Cc1cccc(NC(=O)Cn2c(N3CCOCC3)nc(C)cc2=O)c1	-1	-11	1	-6
O=C(Nc1ccccc1)c1ccc(-c2ccc(N3CCCC3)nn2)cc1	22	22	39*	13
COc1ccc(CNC(=O)COc2ccccc2-c2nnc(-c3ccccc3)o2)c(OC)c1	-1	-12	0	-8
CCc1nccn1Cc1nc(-c2ccc(Cl)cc2)no1	-3	43*	-15	-1
Cc1nc(-c2ccc(NC(=O)N3CCN(c4ccccn4)CC3)cc2)no1	4	62*	16	8
O=C(CCc1ccccc1)N1CCN(c2cc(-c3cccnc3)[nH]n2)CC1	16	14	30*	13
O=C(CCN1C(=O)c2ccccc2Sc2ncccc21)NCc1ccc2c(c1)OCO2	-3	-4	4	-1
COc1ccc(CN2CCCC(c3ncc(Cl)cc3S(C)(=O)=O)C2)cc1O (centres undefined)	-4	-1	-4	-1
Cc1ccccc1Cn1c(CCNC(=O)c2ccco2)nc2ccccc21	-16	-12	-10	-7
Cn1c(=O)n(Cc2cccc(Cl)c2)c(=O)c2cnc(-c3ccncc3)nc21	-141	-145	-498	-166
Cc1cc(OCC(=O)Nc2cccc(C#N)c2)nc(N2CCCC(C)C2)n1 (centres undefined)	4	7	0	1
CCn1c2ccccc2c2cc(NC(=O)Cn3nnc(-c4cccc(C(F)(F)F)c4)n3)ccc21	-14	-22	-86	-14
CN1CC[C@@]2(C(=O)N3CCCC3)CCN(S(=O)(=O)c3ccccc3F)CC[C@@H]12	-16	-1	9	5
Cc1ccc(CCNC(=O)c2cc(OCc3ccc(C)cc3)nc3ccccc23)cc1	10	4	0	12
